Reference: PubChem BioAssay (NCI)
The panel holds about 83,000 compounds, 20% with a hit somewhere; the sample as a whole holds those more often.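 How to read the values: 0–100, growth inhibition (40 = 60% inhibited); 0, no net growth; -100 to 0, cell death (-40 = 40% of starting cells died; -100 = all dead).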 A number with no mark means an inactive call. Activity calls are given as the source filed them. The calls were made as follows: active = growth percent below 10; inactive = the rest.

Key:
Assay in all cases: NCI-60 one-dose screen, 48 h (100 = growth as untreated, 0 = no growth, -100 = all killed)
Settings in all cases: 10 µM unless noted
HCT-15 colon = system: HCT-15 colon
HT29 colon = system: HT29 colon
SNB-19 CNS = system: SNB-19 CNS
U251 CNS = system: U251 CNS
PC-3 prostate = system: PC-3 prostate
SK-MEL-5 melanoma = system: SK-MEL-5 melanoma
UACC-62 melanoma = system: UACC-62 melanoma
SK-MEL-28 melanoma = system: SK-MEL-28 melanoma
SNB-75 CNS = system: SNB-75 CNS
LOX IMVI melanoma = system: LOX IMVI melanoma

SMILES	growth (HCT-15 colon)	growth (HT29 colon)	growth (SNB-19 CNS)	growth (U251 CNS)	growth (PC-3 prostate)	growth (SK-MEL-5 melanoma)	growth (UACC-62 melanoma)	growth (SK-MEL-28 melanoma)	growth (SNB-75 CNS)	growth (LOX IMVI melanoma)
O=S(=O)(Nc1ccc(I)cc1Cl)c1ccc(-c2cnc(C3CC3)o2)cc1	30.7%	15.9%	45.9%	35.2%	34%	40.2%	39%	53.8%	–	–
CC1(C)[C@@H](O)CC[C@]2(C)[C@H]3CC[C@@H]4[C@H]5[C@H](C(=O)/C=C\c6ccc([N+](=O)[O-])cc6)CC[C@]5(O)CC[C@@]4(C)[C@]3(C)CC[C@@H]12	27.5%	46.1%	62.2%	69.9%	47.9%	75.8%	48.9%	46%	42.1%	–
Cc1cc(C)c2sc(=O)n(Cc3nnc(SCCC(=O)O)o3)c2n1	99.6%	110%	95.4%	102%	92.7%	–	95.5%	101%	103%	99.2%
COc1ccc([C@H]2[C@H](O)C(=O)N2c2cc(OC)c(OC)c(OC)c2)cc1F	7.86% (active)	-26% (active)	27.7%	7.47% (active)	19.8%	-30.9% (active)	33.3%	63%	19%	–
COc1c(N2CC3CCCNC3C2)c(F)cc2c(=O)c(C(=O)N/N=C/c3ccc(Br)cc3)cn(C3CC3)c12 (stereo not drawn)	1.76% (active)	13.6%	88.3%	86.9%	65.1%	84%	43%	86.2%	103%	–
O=C(Nc1nc2ccc([N+](=O)[O-])cc2s1)Nc1ccccc1Cl	29.5%	53.6%	21.7%	29.2%	17.3%	-22.5% (active)	6.62% (active)	49.5%	–	–
CNCc1cccc2c1OCCCCCCC(C)(O)CC(C)(C)S(=O)(=O)c1ccc(cc1)-c1cnc(N)c(n1)C(=O)N2 (stereo not drawn)	-20.6% (active)	-8.67% (active)	33%	-70.9% (active)	16%	–	1.85% (active)	13.5%	84%	-59.4% (active)
C=CCn1c(-c2nc3ccc(C(=C(C#N)C#N)c4ccccc4)cc3[nH]2)cc2cc(Br)ccc21	30.4%	64.4%	70.8%	51.9%	31.5%	55.9%	39.5%	82.9%	89.3%	–
COc1cccc2c1CN(C(=O)c1ccc(O)c(C(=O)N3Cc4ccc(OCCC[P+](c5ccccc5)(c5ccccc5)c5ccccc5)cc4C3)c1)C2	102%	100%	28.3%	53.6%	71.7%	35.7%	44.4%	63.2%	80.9%	–
Cc1ccc(N2C(=O)/C(=C/C=C/c3ccco3)SC2=S)cc1	88.4%	102%	92.4%	93.8%	73.3%	–	89%	95.8%	98.1%	96.2%
Cc1cc(-c2ccc(Cl)cc2)n(Cc2nnc(SCC(=O)Nc3ccc(S(N)(=O)=O)cc3)n2C2CCCCC2)n1	98.4%	108%	97.6%	101%	101%	100%	99.2%	106%	118%	–
NS(=O)(=O)c1ccc(-n2cc(-c3cccc(NC(=O)c4ccc(N5CCOCC5)c(C(F)(F)F)c4)c3)nn2)cc1	39.3%	61%	62.9%	54.2%	23.5%	–	30.5%	54.7%	65.2%	9.34% (active)
Cc1ccc2sc3c(c2c1)OC(N)=C(C#N)C3c1ccc(Cl)cc1 (stereo not drawn)	30.3%	67.3%	89.9%	96.3%	71.1%	–	45.7%	75.2%	81.6%	86.9%
Cc1cc(C)cc(C(=O)Nc2cccc(C#Cc3cccc4[nH]nc(N)c34)c2)c1	33.8%	41.7%	99.5%	72.2%	33.6%	–	60.5%	72%	40.3%	43.2%
CNC(=O)c1cc(Oc2ccc3nc(NC(=O)c4cccc(OC(F)(F)F)c4)sc3c2)ccn1	81.7%	86%	81.3%	84.3%	73%	–	78.4%	85.3%	45.5%	85.2%
O=C1/C(=C/C=C/c2ccco2)SC(=S)N1c1ccccc1	56.9%	83.6%	86.3%	49.8%	71.3%	–	70.7%	79.9%	101%	26%
CNC(=O)c1cc(Oc2ccc3nc(NC(=O)c4cc(N5CCOCC5)cc(C(F)(F)F)c4)sc3c2)ccn1	58.9%	62.3%	92.9%	72.3%	46.7%	–	72.4%	81.1%	71.6%	83.5%
COc1cccc2cc(-c3cc4ccccc4[nH]3)/c(=N\NC(=O)c3ccc(Cl)cc3)oc12	20.3%	67%	47.4%	34.6%	35.3%	48.4%	16.1%	42.6%	–	–
COc1ccc(/C=C/C(=O)c2cc(S(N)(=O)=O)c(OC)cc2OC)cc1	42.6%	102%	81%	68.7%	42.9%	–	76.8%	40.9%	71.4%	52.2%
COc1ccccc1C(=O)Nc1cccc2c1C(=O)C(=O)C=C2	–	62.5%	106%	107%	89.8%	93.2%	105%	108%	70%	63.1%
c1ccc(C(c2nc3ncncc3[nH]2)N2CSc3nc4ncncc4n3C2)cc1 (stereo not drawn)	–	42.7%	96.9%	92.1%	78.2%	85.1%	27.5%	98.4%	45%	13.2%
CCNC(=O)N1CCc2cc(OC)c(OCCc3ccc(OC)cc3)cc2C1c1ccc(OC)cc1C (stereo not drawn)	–	-0.449% (active)	25.8%	20.6%	27.9%	-1.62% (active)	19.5%	46.7%	3.67% (active)	4% (active)
O=C(CSc1nc2ccccc2c(=O)n1-c1ccccc1)Nc1ccc(-c2nc3ccc([N+](=O)[O-])cc3[nH]2)cc1	–	79.3%	81.8%	87.6%	69.7%	91.4%	51.9%	82.6%	82.5%	37.8%
O=S(=O)(NCCCNc1nccc(-c2[nH]c(-c3ccccc3)nc2-c2ccc(Cl)c(O)c2)n1)c1cccc(F)c1	–	61.7%	82.9%	64.4%	46.8%	23.5%	19.3%	25.3%	104%	39.8%
C[C@@H](Nc1ncnc2ccc(-c3cnc(Cl)c(NS(C)(=O)=O)c3)cc12)c1ccccc1	–	64.6%	64%	67.9%	41.5%	66.3%	35.6%	50.4%	-14.7% (active)	40.2%
O=C1CCCC2=C1C(c1c[nH]c3ccc(Br)cc13)Cc1cc(Br)ccc1N2 (stereo not drawn)	–	12.2%	32.6%	31.6%	9.76% (active)	43%	10.4%	54.3%	39.8%	14.1%
CN1CCN(Cc2ccc(NC(=O)c3cncc(C#Cc4cnc5ccc(OCC6(C)COC6)nn45)c3)cc2C(F)(F)F)CC1	–	-37.5% (active)	-86.1% (active)	-62% (active)	-69% (active)	-93.2% (active)	-90.5% (active)	-89.2% (active)	-68.7% (active)	-93.5% (active)
CNC(=O)c1cc(-n2ccc3cc(NC(=O)Nc4ccc(N5CCOCC5)c(C(F)(F)F)c4)ccc32)ccn1	–	19.6%	74.2%	42%	4.72% (active)	4.69% (active)	13.4%	62.9%	17.1%	13.3%
Cn1ccnc1C(=O)/C=C/c1ccc(CNC(=O)c2ccc(Cl)cc2)cc1	–	-16.3% (active)	11.1%	7.03% (active)	19.9%	32.6%	5.76% (active)	45.2%	56%	-89.2% (active)
